Laboratory results as given in PubChem BioAssay AID1851 (National Center for Advancing Translational Sciences (NCATS), 2009).
Several values for one entry are separate records, joined by “and”; a condition that tells them apart may be missing. Equal entries are not always repeated. In all, about 16,000 compounds went through this assay and about 2,600 (16%) were called active. Another 20% or so got no clear call; they are omitted. Calls come from the whole dose curve; as a rule, active = well fitted curve in the direction sought with a large enough effect; inconclusive = small, poorly fitted or top-dose-only effect, or effect the other way; inactive = no such curve, though single readings can be large or run the other way. The entries come from a sample that favours actives as a whole.

These compounds were tested against Cytochrome P450 2D6 (Homo sapiens) (UniProt P10635) (assay: Cytochrome panel assay with activity outcomes). Settings: recombinant CYP, pro-luciferin dealkylation, luminescence, p450-cyp2d6; series mostly up to 57.1 µM; activity, negative = inhibition: at the top concentration.
Cytochrome P450 2D6 (Homo sapiens), sequence (P10635 whole entry, looked up): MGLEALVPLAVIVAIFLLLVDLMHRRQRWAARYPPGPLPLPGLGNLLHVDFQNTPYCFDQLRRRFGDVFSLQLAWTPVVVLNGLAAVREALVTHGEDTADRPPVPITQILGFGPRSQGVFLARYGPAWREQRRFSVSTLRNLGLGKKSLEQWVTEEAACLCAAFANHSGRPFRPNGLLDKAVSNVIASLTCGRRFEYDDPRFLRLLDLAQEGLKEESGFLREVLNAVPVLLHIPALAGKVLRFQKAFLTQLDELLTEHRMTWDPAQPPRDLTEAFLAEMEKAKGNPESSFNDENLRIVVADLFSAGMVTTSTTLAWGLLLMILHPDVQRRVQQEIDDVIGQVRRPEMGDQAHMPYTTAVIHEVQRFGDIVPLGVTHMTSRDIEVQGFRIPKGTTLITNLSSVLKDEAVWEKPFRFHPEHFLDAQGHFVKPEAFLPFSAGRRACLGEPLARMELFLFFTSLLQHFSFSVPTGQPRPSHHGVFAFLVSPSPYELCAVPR
% is set by controls: 0 for no effect and ±100 for the full control effect.

| Compound | activity, negative = inhibition | AC50 |
| --- | --- | --- |
| C#CCN(C)[C@H](C)Cc1ccccc1 | 1.61% (inactive) | – |
| O=C(c1cc2cc3ccc(Cl)cc3nc2o1)N1CCC2(CC1)OCCO2 | -14.3% (inactive) | – |
| C[C@H](N)Cc1c[nH]c2ccc(OCc3cccs3)cc12 | – | 0.794 µM (active) |
| C[C@H]1C(=O)O[C@@H]2CCN3CC=C(COC(=O)[C@@](C)(O)[C@@]1(C)O)[C@H]23 | 6.81% [at 25.6 µM] (inactive) | – |
| c1ccc(CN2CCC3(CCc4ccccc43)CC2)cc1 | – | 0.00631 µM (active) |
| NC[C@H](O)c1cc(O)c(O)cc1F | -1.75% (inactive) | – |
| CCC(=O)O[C@@](Cc1ccccc1)(c1ccccc1)[C@@H](C)CN(C)C | – | 7.94 µM (active) |
| CNC[C@H](O)c1ccc(O)c(OC)c1 | -1.02% [at 25.6 µM] (inactive) | – |
| Nc1nc(N)c(N=Nc2ccc([As](=O)(O)O)c(O)c2)c(N)n1 | 12.7% [at 11.4 µM] (inactive) | – |
| Cc1ncc([N+](=O)[O-])n1CCN=[N+]=[N-] | 0.431% [at 11.4 µM] (inactive) | – |
| c1ccc2c(c1)OC[C@@H](C1=NCCN1)O2 | – | 0.631 µM (active) |
| N#C/C(=C\c1ccc(O)c(O)c1)C(=O)NCCCNC(=O)/C(C#N)=C/c1ccc(O)c(O)c1 | -4.88% (inactive) | – |
| CS(=O)c1ccc(-c2nc(-c3ccc(F)cc3)c(-c3ccncc3)[nH]2)cc1 (stereo not drawn) | 8.63% (inactive) | – |
| Fc1ccc(CCNCc2cccc(Cl)c2)cc1 | – | 0.794 µM (active) |
| CCCc1cc2c(n1Cc1cccc(Cl)c1)C(C)C1CN(C(=O)c3ccccc3)C(C)(C(=O)OC)C21 (stereo not drawn) | – | 12.6 µM (active) |
| O=C1NC(=S)NC(=O)C1=Cc1cccc2cc3ccccc3cc12 | -0.164% [at 11.4 µM] (inactive) | – |
| O=C1NCN(c2ccccc2)C12CCN(C[C@H]1COc3ccccc3O1)CC2 | – | 0.0631 µM (active) |
| CN(C)CCCc1c[nH]c2ccccc12 | -8.71% [at 11.4 µM] (inactive) | – |
| CC(=Nc1c(C)n(C)n(-c2ccccc2)c1=O)c1c(O)n(Cc2ccccc2)c(=O)[nH]c1=O | -3.59% (inactive) | – |
| C=C(C)[C@H]1CN[C@H](C(=O)O)[C@@H]1CC(=O)O | -3.28% (inactive) | – |
| C1C[C@@H]2CN(CCCN3CCOCC3)[C@@H](C1)O2 | -5.61% [at 11.4 µM] (inactive) | – |
| CCC(=Nc1cc(OC)ccc1OC)c1c(O)[nH]c(=O)[nH]c1=O | -20% (inactive) | – |
| O=C(Nc1ccc(F)cc1F)c1cccnc1Oc1cccc(C(F)(F)F)c1 | – | inactive |

| Compound | activity, negative = inhibition | AC50 |
| --- | --- | --- |
| O=[N+]([O-])c1cc(-c2ccc([As](=O)(O)O)cc2)ccc1[As](=O)(O)O | 14% [at 11.4 µM] (inactive) | – |
| CNCCc1cnc[nH]1 | -9.55% (inactive) | – |
| O=C(NC1CCCCC1)NC1CC2CCC(C1)N2Cc1nnnn1Cc1ccc2c(c1)OCO2 (stereo not drawn) | – | 6.31 µM (active) |
| CC(=O)OCC(=O)[C@@H]1CC[C@H]2[C@H]3CC[C@H]4C[C@@H](O)CC[C@]4(C)[C@@H]3C(=O)C[C@@]12C | 3.28% [at 25.6 µM] (inactive) | – |
| CC(C)[C@@H]1CN[C@H](C(=O)O)[C@@H]1CC(=O)O | 3.37% (inactive) | – |
| CCC1(C)CC(=O)NC(=O)C1 | – | inactive |
| NC[C@H](CC(=O)O)c1ccc(Cl)cc1 | – | 0.794 µM (active) |
| C[C@H]1CC[C@@]2(NC1)O[C@@H]1C[C@H]3[C@@H]4CC[C@@H]5C[C@@H](O)CC[C@@]5(C)[C@@H]4CC[C@]3(C)[C@@H]1[C@@H]2C | -1.98% [at 25.6 µM] (inactive) | – |
| NC(=NCc1ccc(Cl)cc1)SCCCc1cnc[nH]1 | – | 12.6 µM (active) |
| Cc1cc[c]([Sb]2[O][C@H]([C@H](O)[C@H](O)C(=O)O)[C@@H](CO)[O]2)cc1 | 10.9% [at 11.4 µM] (inactive) | – |
| NC[C@@H](O)CSP(=O)(O)O | 3.14% [at 11.4 µM] (inactive) | – |
| O=P(O)(O)c1ccccc1 (tested in a mixture with another compound) | 15.2% [at 11.4 µM] (inactive) | – |
| Clc1ccc([C@@H](OCCN2CCCCC2)c2ccccc2)cc1 | – | 0.0158 µM (active) |
| CCN(CC)c1ccc(/C=C2/C(=O)NC(=O)N(CC3CCCO3)C2=O)cc1 (stereo not drawn) | -5.7% (inactive) | – |
| COc1cc2c(c(OC)c1OC)-c1ccc(O)c(=O)cc1[C@H](N)CC2 | 3.59% [at 25.6 µM] (inactive) | – |
| CN1C[C@@H](CS(=O)(=O)N(C)C)C[C@H]2c3cccc4c3c(cn4C)C[C@@H]21 | – | 3.98 µM (active) |
| c1ccc(CCN2CCCCCC2)nc1 | -18.4% [at 11.4 µM] (inactive) | – |
| COC(=O)[C@H]1[C@H](c2ccccc2)C(=O)[C@@]2(O)c3ccccc3O[C@@]12c1ccccc1 | 1.53% [at 11.4 µM] (inactive) | – |
| Nc1ccccc1O.O.O=C(O)[C@H]1[O][Sb][O][C@H]1C(=O)O | -5.13% [at 11.4 µM] (inactive) | – |
| O=C(Nc1ccccc1)N1CC[C@@]2(CCCN(C(=O)Oc3ccccc3)C2)C1 | -0.759% (inactive) | – |
| Cc1ccc(S(=O)(=O)NCC2CCC(C(=O)N3CCC4(CC3)OCCO4)CC2)cc1 (stereo not drawn) | 5.05% (inactive) | – |
| CC[C@@H](CO)Nc1nc(NCc2ccccc2)c2ncn(C(C)C)c2n1 | – | 31.6 µM (active) |
| CCNC(C)(C)[C@@H](SS)c1ccc(Br)cc1 | – | 2 µM (active) |

| Compound | activity, negative = inhibition | AC50 |
| --- | --- | --- |
| OCc1cnc[nH]1 | -1.75% (inactive) | – |
| O=NN(Cc1ccc(Cl)cc1)[C@@H](C(=O)O)c1ccccc1 | 6.33% [at 11.4 µM] (inactive) | – |
| O=C(O)c1ccccc1-c1c2cc(Br)c(=O)cc-2oc2[c]([Hg])c(O)c(Br)cc12 | -18.3% [at 25.6 µM] (inactive) | – |
| CCCCN1C(=O)C(C2c3ccccc3C(=O)N2Cc2ccccc2)C(=O)NC1=S (stereo not drawn) | – | inactive |
| Fc1ccccc1CCNCc1cccc(Cl)c1Cl | – | 0.0794 µM (active) |
| CNC(=S)NC1CC2CCCC(C1)N2CC(C)C (stereo not drawn) | – | 5.01 µM (active) |
| CCC1=C(C[C@H]2NCCc3ccccc32)C[C@@H]2c3cc(OC)c(OC)cc3CCN2C1 | – | 2.51 µM (active) |
| C/C(=N\OC(=O)NC(C)C)c1sc(-c2ccccc2)nc1C | -28.9% (inactive) | – |
| CC(O)(CS(=O)(=O)c1cccc(C(F)(F)F)c1)C(=O)Nc1cccc(C(F)(F)F)c1 (stereo not drawn) | -12.4% (inactive) | – |
| CC(C)(c1ccc(OC[C@@H]2CO2)cc1)c1ccc(OC[C@H]2CO2)cc1 | 5.45% (inactive) | – |
| C[C@]12CC[C@@H]3[C@H](CCC4=CC(=O)CC[C@]43C)[C@]1(O)CC[C@@]2(O)C(=O)CO | 16.3% [at 11.4 µM] (inactive) | – |
| Cc1ccc(N2C(=O)/C(=C/c3ccc(CN(CCC#N)S(C)(=O)=O)o3)C(=O)NC2=S)cc1C | 4.47% (inactive) | – |
| C[C@H](Br)C(=O)N[C@H](CO)C(=O)O | 5.11% [at 11.4 µM] (inactive) | – |
| CN(C)CS/C(N)=N/[C@H](O)C(Cl)(Cl)Cl | -6.69% [at 11.4 µM] (inactive) | – |
| Fc1ccc(C(OCCN2CCN(C/C=C\c3ccccc3)CC2)c2ccc(F)cc2)cc1 | – | 7.94 µM (active) |
| c1ccc2sc(C3(N4CCCCC4)CCCCC3)cc2c1 | – | 12.6 µM (active) and 3.16 µM (active) |
| C(#CCN1CCCC1)CN1CCCC1 | 9.47% [at 25.6 µM] (inactive) | – |
| c1ccc(CN2CCN(Cc3ccc4c(c3)OCCO4)CC2)cc1 | – | 12.6 µM (active) |
| N#CC(C#N)=Cc1cc(O)c(O)c(O)c1 | -3.79% (inactive) | – |
| O=C(Oc1ccccc1)N1CCC2(CCN(Cc3nccs3)CC2)CC1 | 3.3% (inactive) | – |
| NC(N)=Nc1ccc2[nH]c3c(c2c1)C[C@]1(O)[C@@H]2Cc4ccc(O)c5c4[C@]1(CCN2CC1CC1)[C@@H]3O5 | 8.91% (inactive) | – |
| Oc1ccc2c3c1O[C@H]1c4oc5ccccc5c4C[C@]4(O)[C@H](C2)N(CC2CC2)CC[C@@]314 | – | 1.26 µM (active) |
